Many of the other results were omitted from the sample, so hits are more common in it than they were.
Glioma ERSR ind = induces the endoplasmic reticulum stress response in human glioma cells. U87-MG GRP78 promoter luciferase reporter, 16 h. Potency, µM, actives largely listed as activators. hit rate 0.02% among 420,000; also: series mostly up to about 76 µM; nearly all actives have a fitted effect of over 35% in size
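Stably transfected U87-MG human glioma cells carrying a GRP78-based luminescent sensor were seeded at 1000 cells/well, pin-dosed with compounds and incubated 16 h. Luciferase reagent was then added, and end-point luminescence was read after 10 min at room temperature.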
Sfp inh = Sfp phosphopantetheinyl transferase inhibition; hit rate 3.5% among 310,000; Q9F4F7; Potency, µM, most hits filed as inhibitors; Biochemical Sfp PPTase activity, qHTS; AID 1490;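 also: the enzyme is Sfp with the accession as filed and its product quenches rhodamine fluorescence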
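After 15 min at room temperature with compound, 15 nM Sfp received 5 uM rhodamine-CoA plus 12.5 uM BHQ-2-ybbR (50 mM Hepes pH 7.6, 10 mM MgCl2). Rate came from the fluorescence difference over 30 min, ex 525/em 598 nm.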
12-LOX inh = ALOX12 (human) lipoxygenase inhibition | purified 12hLO, xylenol orange hydroperoxide absorbance | Potency, µM (series often up to 108 µM), actives largely listed as inhibitors | hit rate 1.1% among 580,000 | AID 1671190
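Hydroperoxide product was detected by ferrous iron/xylenol orange as the 573 to 405 nm absorbance ratio. Arachidonic acid at 40 uM (final) was turned over for 30 min at room temperature by 150 nM human 12hLO, pH 7.0 Hepes buffer, after 15 min compound preincubation.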
G9a inh = inhibitors of human histone lysine methyltransferase G9a. Q96KQ7. G9a H3K9 monomethylation, AlphaScreen, 2 h. Potency, µM (series often up to 102 µM), hits mostly inhibitors. hit rate 8.8% among 350,000; also: nearly all actives have a fitted effect of over 75% in size
Target sequence (Q96KQ7 913-1193 limits assumed): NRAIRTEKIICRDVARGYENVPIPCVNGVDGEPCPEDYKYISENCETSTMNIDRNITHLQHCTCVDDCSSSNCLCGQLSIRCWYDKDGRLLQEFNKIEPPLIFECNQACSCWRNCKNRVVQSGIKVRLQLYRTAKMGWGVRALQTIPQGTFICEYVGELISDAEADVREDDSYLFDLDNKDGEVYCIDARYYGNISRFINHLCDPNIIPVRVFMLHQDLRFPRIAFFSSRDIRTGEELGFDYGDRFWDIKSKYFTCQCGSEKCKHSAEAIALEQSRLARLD
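AlphaScreen detection with an anti-monomethyl H3K9 antibody quantified product after a 2 h room-temperature reaction containing 500 nM biotinylated H3K9 peptide, 20 µM SAM and 20 nM enzyme, which had been preincubated 15 min with compound.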
VDR inh = vitamin D3 receptor (human) inhibition. P11473. VDR-SRC2-3 peptide fluorescence polarization, 2 h. Potency, µM, usual class: inhibitors. hit rate 0.93% among 400,000. AID 504847
Target sequence (P11473 whole entry, looked up): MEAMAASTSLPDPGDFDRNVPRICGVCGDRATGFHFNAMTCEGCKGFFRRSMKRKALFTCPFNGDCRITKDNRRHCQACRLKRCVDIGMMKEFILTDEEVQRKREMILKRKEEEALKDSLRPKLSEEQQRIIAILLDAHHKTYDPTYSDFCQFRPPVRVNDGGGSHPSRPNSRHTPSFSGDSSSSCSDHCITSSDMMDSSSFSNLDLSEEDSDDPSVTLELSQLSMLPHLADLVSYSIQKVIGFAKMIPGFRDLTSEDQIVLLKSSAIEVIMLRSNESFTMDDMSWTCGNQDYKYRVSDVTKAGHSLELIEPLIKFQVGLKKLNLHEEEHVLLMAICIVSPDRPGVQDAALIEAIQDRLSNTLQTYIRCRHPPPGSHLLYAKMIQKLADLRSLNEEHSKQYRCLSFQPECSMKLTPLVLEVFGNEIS
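Reagent solutions, kept cold and dark, are dispensed first; compounds are then pinned in at 23 nl, plates briefly spun, and incubated 2 h at ambient temperature. Inhibition of VDR–SRC2-3 peptide binding is read by fluorescence polarization.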
A number is an active result; [ ] = remark or other dose. Calls follow the shape of the dose curve; as a rule, active = well fitted curve in the direction sought with a large enough effect; inconclusive = small, poorly fitted or top-dose-only effect, or another doubt; inactive = no such curve, though single readings can be large; an effect the other way counts as inactive or inconclusive.

How did CSc1nc2sc3c(c2c(=S)[nH]1)CC(C)(C)OC3 do in these assays?
Glioma ERSR ind: inactive; Sfp inh: inactive; 12-LOX inh: inactive; G9a inh: inconclusive; VDR inh: inconclusive

How did CCOc1cccc(NC(=O)CSc2sc3c(O)cc(=O)[nH]c3c2C#N)c1 do in these assays?
Glioma ERSR ind: inactive; Sfp inh: 35µM; 12-LOX inh: inactive; G9a inh: inconclusive; VDR inh: inactive

How did CN(C)c1cccc2c1c(NC(=O)Nc1ccccc1)nn2C do in these assays?
Glioma ERSR ind: inactive; Sfp inh: inactive; 12-LOX inh: inconclusive; G9a inh: 35µM; VDR inh: inactive

Results for CC(=O)c1c(Cl)nc2cccc3c2c1-c1ccccc1C3=O ?
Glioma ERSR ind: inactive; Sfp inh: inactive; 12-LOX inh: inactive; G9a inh: 28µM; VDR inh: inactive

Results for Oc1ccc2ccccc2c1CN1CCN(c2ccccc2F)CC1 ?
Glioma ERSR ind: inactive; Sfp inh: inactive; 12-LOX inh: 45µM; G9a inh: 28µM; VDR inh: inactive

Results for COc1ccc(C)cc1N(C(=O)c1ccccc1)c1nc2ccccc2s1 ?
Glioma ERSR ind: inactive; Sfp inh: inactive; 12-LOX inh: inactive; G9a inh: inactive; VDR inh: inactive

Results for NNC(=O)c1ccc(N2CCc3ccccc32)c([N+](=O)[O-])c1 ?
Glioma ERSR ind: inactive; Sfp inh: inactive; 12-LOX inh: inactive; G9a inh: 39.8µM; VDR inh: inconclusive

Results for Cc1ccccc1NC(=O)CSc1[nH]c(=O)cc(C)c1C#N ?
Glioma ERSR ind: inactive; Sfp inh: 22µM; 12-LOX inh: inconclusive; G9a inh: 14µM; VDR inh: inactive

What do the screens show for `N#Cc1ncn(Cc2coc(-c3ccccc3)n2)n1`?
12-LOX inh: inactive

What do the screens show for `c1ccc(COc2ccccc2CNC23CC4CC(CC(C4)C2)C3)cc1`?
Glioma ERSR ind: inactive; Sfp inh: 56.2µM; 12-LOX inh: inactive; G9a inh: inactive[12.7 µM]; VDR inh: inactive

Results for CCOC(=O)c1sc(N/N=C/c2ccc(N(C)C)cc2)nc1C ?
Glioma ERSR ind: inactive; Sfp inh: inactive; 12-LOX inh: inactive; G9a inh: inactive; VDR inh: inactive

What do the screens show for `COC(=O)C(C#N)c1nc2ccccc2nc1NCC(C)(C)CN(C)C` (stereo unspecified)?
12-LOX inh: inactive

Results for O=[N+]([O-])c1cc(-c2ccc(/C=N/c3nc4ccccn4c3-c3ccco3)o2)ccc1Cl ?
Glioma ERSR ind: inactive; Sfp inh: inconclusive; 12-LOX inh: inconclusive; G9a inh: 13µM; VDR inh: inconclusive

What do the screens show for `CCCn1c(Cc2ccccc2)n[nH]c1=S`?
Glioma ERSR ind: inactive; Sfp inh: inactive; 12-LOX inh: inactive; G9a inh: inconclusive; VDR inh: inactive

What do the screens show for `CCOc1ccccc1NC(=O)N1CCCCCCNC(=O)[C@@H]2CCCC[C@@H]21`?
12-LOX inh: inactive

Results for OCCNc1ncnc2c1cnn2-c1ccccc1Cl ?
12-LOX inh: inactive

How did CCC(=O)Nc1nnc(-c2ccccn2)o1 do in these assays?
Glioma ERSR ind: inactive; Sfp inh: 50µM; 12-LOX inh: inactive; G9a inh: 4.5µM; VDR inh: inactive

Results for CN(C)CC(=O)c1ccc(-c2ccccc2)cc1 ?
Glioma ERSR ind: inactive; Sfp inh: inconclusive; 12-LOX inh: inactive; G9a inh: 32µM; VDR inh: inconclusive

How did CC(C)CNC(=O)C1CCCC(C(=O)NCC(C)C)C1 (stereo unspecified) do in these assays?
12-LOX inh: inactive

What do the screens show for `COc1ccccc1N1CCN(C(=O)Cn2c(=O)[nH]c3ccccc3c2=O)CC1`?
12-LOX inh: inactive

Results for O=C1Nc2ccccc2C1=Nc1cccc(Cl)c1 ?
Glioma ERSR ind: inactive; Sfp inh: inactive; 12-LOX inh: inactive; G9a inh: inactive; VDR inh: inactive

What do the screens show for `Oc1ccccc1N=Cc1sc2ccccc2c1Cl`?
Glioma ERSR ind: inactive; Sfp inh: 56µM; 12-LOX inh: inactive; G9a inh: inconclusive; VDR inh: inactive

Results for COc1ccc(N2CCN(S(=O)(=O)c3ccc(OC)c(C(=O)N4CCCC4)c3)CC2)cc1 ?
Glioma ERSR ind: inactive; Sfp inh: inactive; 12-LOX inh: inactive; G9a inh: 79.4µM; VDR inh: inactive

Results for Cc1ccc(-c2nc3n(n2)Cc2ccccc2-3)cc1 ?
Glioma ERSR ind: inactive; Sfp inh: inactive; 12-LOX inh: inactive; G9a inh: inactive; VDR inh: inactive

Results for CCOC(=O)C1(C)/C(=N/Nc2ccc(S(N)(=O)=O)cc2)C(=O)C(=O)N1c1ccccc1 (stereo unspecified) ?
Glioma ERSR ind: inactive; Sfp inh: inactive; 12-LOX inh: inactive; G9a inh: 35µM; VDR inh: inactive

What do the screens show for `O=C(CN1CCOCC1)Nc1ccc(Br)cc1`?
Glioma ERSR ind: inactive; Sfp inh: inactive; 12-LOX inh: inactive; G9a inh: inactive; VDR inh: inactive

Results for CCOc1ccc(-n2c(Cc3cc(=O)[nH]c(=O)[nH]3)nnc2SCC(N)=O)cc1 ?
Glioma ERSR ind: inactive; Sfp inh: inactive; 12-LOX inh: inactive; G9a inh: 45µM; VDR inh: inactive

How did O=C(c1cccs1)N1CCC(Cc2nc(-c3ccncc3)n[nH]2)CC1 do in these assays?
12-LOX inh: inactive

Results for O=C1CCCc2c1cc(C(=O)NC1CCCCCC1)c(=O)n2-c1ccc(C(F)(F)F)cc1 ?
12-LOX inh: inactive

How did O=C(N/N=C/c1cccs1)c1cccc(Cl)c1 do in these assays?
12-LOX inh: inactive

How did O=C(O)CCC1NC(=O)N(CCc2c[nH]c3ccc(F)cc23)C1=O (stereo unspecified) do in these assays?
12-LOX inh: inactive

Results for Cc1cccc(C(=O)c2c(N)sc3c2CCC(C)C3)c1 (stereo unspecified) ?
Glioma ERSR ind: inactive; Sfp inh: inconclusive; 12-LOX inh: inconclusive; G9a inh: 45µM; VDR inh: inactive

Results for CN(C)C[C@@H]1CN(S(C)(=O)=O)C[C@H]1NC(=O)CCC1CCCC1 ?
12-LOX inh: inactive

What do the screens show for `CCOC(=O)C1=C(O)/C(=C\c2ccc(CNC(=O)C(=O)Nc3ccc(C)c(C)c3)o2)N=C1C`?
Sfp inh: inactive; G9a inh: 44.7µM

What do the screens show for `N#Cc1ccc(NCCCNc2ccc(C#N)cn2)nc1`?
12-LOX inh: inactive

How did CCOC(=O)c1cc(S(=O)(=O)NCc2ccc(OC)cc2)[nH]n1 do in these assays?
Glioma ERSR ind: inactive; 12-LOX inh: inactive; G9a inh: 13µM; VDR inh: inactive

What do the screens show for `O=c1nc(Nc2ccc(OCc3ccccc3)cc2)sc2ncccc12`?
Glioma ERSR ind: inactive; Sfp inh: inactive; 12-LOX inh: inactive; G9a inh: 50.1µM; VDR inh: inactive

Results for Cc1noc(C)c1CNCC1(COc2cccnc2)C[C@@H](O)[C@@H](O)C1 (stereo partly specified) ?
12-LOX inh: 13µM

Screens (PubChem)
